Among the data in PubChem BioAssay (NCI) are growth values, retold here.

Among the test systems are RPMI-8226 leukemia; OVCAR-8 ovarian; OVCAR-5 ovarian; OVCAR-4 ovarian; SK-OV-3 ovarian; IGROV1 ovarian; OVCAR-3 ovarian; HS 578T breast; NCI/ADR-RES ovarian; T-47D breast; MDA-MB-435 melanoma; SW-620 colon; MCF7 breast; HCT-116 colon; HCC-2998 colon; KM12 colon; MDA-MB-468 breast; BT-549 breast.
Common to all, as to test: NCI-60 one-dose screen, 48 h (100 = growth as untreated, 0 = no growth, -100 = all killed)
Conditions in all cases: 10 µM

About 83,000 compounds went through this panel and 20% of them were active in at least one assay; those are over-represented in the sample as a whole.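 Treatment: one concentration, 48 hours, 96-well format. Scoring: percent growth, with anything below 10 considered active.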 Unmarked numbers belong to inactive results. The source made the active and inactive calls.

As to `O=C(Cn1cc(CSc2nnc3oc4ccccc4n23)nn1)Nc1ccc(Br)cc1`, the growth in the experiment on RPMI-8226 leukemia is 93.2%; with OVCAR-8 ovarian it was 16%; with OVCAR-5 ovarian, 91.6%; with OVCAR-4 ovarian it was 87%; with SK-OV-3 ovarian, 53.8%; in the experiment with IGROV1 ovarian, 75%. Also, the growth in the experiment with OVCAR-3 ovarian is 87%; with HS 578T breast, 20.3%; in the experiment on NCI/ADR-RES ovarian it was 51.3%; with T-47D breast, 70.5%; in the experiment on MDA-MB-435 melanoma it was 98.1%; with SW-620 colon it was 108%. Moreover, the growth with MCF7 breast is 65.3%; with HCT-116 colon, 82%; in the experiment with HCC-2998 colon, 96.4%; with KM12 colon, 85.7%; with MDA-MB-468 breast it was 80.1%.

On to `O=c1oc2ccc(-c3ccc(F)cc3F)cc2c(=O)n1-c1ccc(F)cc1`, for which the growth in the experiment on RPMI-8226 leukemia was -26.9% (active); in the experiment with OVCAR-8 ovarian, 14.7%; in the experiment on OVCAR-5 ovarian, 50.8%; in the experiment on OVCAR-4 ovarian, 10.8%; with SK-OV-3 ovarian it was -11% (active); in the experiment on IGROV1 ovarian it was 23.5%. The growth in the experiment with HS 578T breast is -0.922% (active); with NCI/ADR-RES ovarian it was -16.9% (active); in the experiment with T-47D breast, -20.5% (active); with BT-549 breast it was -25.8% (active); with MDA-MB-435 melanoma, 0.996% (active); in the experiment on SW-620 colon, 10.2%. Further, the growth is -4.67% (active) in the experiment with MCF7 breast; 8.96% (active) in the experiment on HCT-116 colon; 7.52% (active) in the experiment on HCC-2998 colon; -0.662% (active) with KM12 colon; -29.8% (active) with MDA-MB-468 breast.

Regarding `Cc1cccc2cc(-c3cc(-c4ccccc4)nc(=S)[nH]3)c(Cl)nc12`, the growth in the experiment on RPMI-8226 leukemia was 81%; in the experiment with OVCAR-8 ovarian, 85.4%; in the experiment on OVCAR-5 ovarian it was 108%; in the experiment with OVCAR-4 ovarian, 99.5%; with SK-OV-3 ovarian it was 116%; in the experiment on IGROV1 ovarian it was 93.1%. Moreover, the growth was 59.4% in the experiment on HS 578T breast; 56.6% in the experiment with NCI/ADR-RES ovarian; 72.9% in the experiment with T-47D breast; 53.1% with BT-549 breast; -6.63% (active) in the experiment with MDA-MB-435 melanoma; 92% in the experiment with SW-620 colon. Further, the growth in the experiment with MCF7 breast is 68.3%; with HCT-116 colon it was 83.3%; with HCC-2998 colon, 93.1%; in the experiment on KM12 colon, 91.4%.

As for `COC[C@@H](CC(C)C)N=C1NC(=O)/C(=C/c2ccc3ncsc3c2)N1`, the growth in the experiment with RPMI-8226 leukemia is 4.92% (active); with OVCAR-8 ovarian, 13.7%; in the experiment on OVCAR-5 ovarian, -21.7% (active); in the experiment with OVCAR-4 ovarian, 40.4%; with SK-OV-3 ovarian it was -0.203% (active); with IGROV1 ovarian, 8.22% (active). The growth with OVCAR-3 ovarian is -38.4% (active); in the experiment with HS 578T breast it was 11.6%; in the experiment on NCI/ADR-RES ovarian it was 9.71% (active); in the experiment with T-47D breast, -7.77% (active); in the experiment with MDA-MB-435 melanoma, 12.7%; with SW-620 colon it was 5.92% (active). Further, the growth with MCF7 breast was -17.7% (active); with HCT-116 colon, 19.2%; with KM12 colon, 21%; with MDA-MB-468 breast, -17.8% (active).

Regarding `O=C1Nc2ccc(F)cc2/C1=C/c1cccc(OCc2ccccn2)c1`, the growth with RPMI-8226 leukemia is 18.6%; in the experiment with OVCAR-8 ovarian, 25.7%; with OVCAR-5 ovarian, 60.4%; with OVCAR-4 ovarian, 61.3%; in the experiment with SK-OV-3 ovarian it was 69.6%; in the experiment with IGROV1 ovarian it was 41.9%. Moreover, the growth in the experiment with OVCAR-3 ovarian is 27%; in the experiment on HS 578T breast it was -6.56% (active); in the experiment on NCI/ADR-RES ovarian, 7.99% (active); in the experiment with T-47D breast, 45%; in the experiment with MDA-MB-435 melanoma it was -9.87% (active); with SW-620 colon it was -0.341% (active). In addition, the growth with MCF7 breast was 3.16% (active); with HCT-116 colon, 1.75% (active); in the experiment with HCC-2998 colon it was 74.1%; in the experiment with KM12 colon, 15.4%; in the experiment on MDA-MB-468 breast, -5.96% (active).

`CCCCCCCCCCCCCCCCCCCC(=O)NCCc1c[nH]c2ccc(O)cc12`: the growth in the experiment with RPMI-8226 leukemia is 28.2%; with OVCAR-8 ovarian, 102%; in the experiment on OVCAR-5 ovarian it was 111%; in the experiment with OVCAR-4 ovarian, 98%; in the experiment on SK-OV-3 ovarian it was 137%; with IGROV1 ovarian, 93.6%. The growth in the experiment on OVCAR-3 ovarian was 87.4%; in the experiment on HS 578T breast, 112%; in the experiment with T-47D breast, 103%; in the experiment with BT-549 breast, 32.3%; with MDA-MB-435 melanoma, 112%; with SW-620 colon, 112%. The growth was 84.9% in the experiment with MCF7 breast; 83.3% with HCT-116 colon; 114% in the experiment with HCC-2998 colon; 88.5% in the experiment on KM12 colon; 128% with MDA-MB-468 breast.

`Cc1ccc(-c2ccc(SCC(=O)Nc3ccc(Cl)c(C(F)(F)F)c3)nn2)cc1`: the growth in the experiment with RPMI-8226 leukemia was 19.7%; in the experiment with OVCAR-8 ovarian, 1.56% (active); with OVCAR-5 ovarian, 39.1%; in the experiment on OVCAR-4 ovarian, 62.4%; in the experiment with SK-OV-3 ovarian it was 46.6%; in the experiment with IGROV1 ovarian it was 30.1%. Further, the growth in the experiment with OVCAR-3 ovarian was 2.46% (active); in the experiment on HS 578T breast, 15.7%; with T-47D breast, 26.2%; with BT-549 breast, 25.4%; in the experiment with MDA-MB-435 melanoma, -18.8% (active); in the experiment on SW-620 colon, 24.2%. In addition, the growth was 15.9% in the experiment with MCF7 breast, 10.3% in the experiment on HCT-116 colon, 24.7% in the experiment with KM12 colon and -31% (active) with MDA-MB-468 breast.

With `COc1cc(Cn2c(C(F)(F)F)cc3c(Cl)ncnc32)ccn1`, the growth in the experiment on RPMI-8226 leukemia is 6.17% (active); in the experiment on OVCAR-8 ovarian it was -16% (active); in the experiment with OVCAR-5 ovarian, 93.7%; in the experiment with OVCAR-4 ovarian, -58.4% (active); in the experiment with SK-OV-3 ovarian, 75.4%; in the experiment with IGROV1 ovarian, -90.6% (active). Also, the growth with OVCAR-3 ovarian was -52.4% (active); in the experiment with HS 578T breast, 11.2%; in the experiment on NCI/ADR-RES ovarian, 67.7%; with T-47D breast, 66.5%; with BT-549 breast it was -15.9% (active); with MDA-MB-435 melanoma, -0.488% (active). Moreover, the growth in the experiment with SW-620 colon was 4.9% (active); with MCF7 breast, 7.67% (active); in the experiment on HCC-2998 colon it was -95.6% (active); with KM12 colon, 30.8%; in the experiment with MDA-MB-468 breast, -80.9% (active).

With `CC1(C)CC[C@]2(C(=O)NCCCNCCCCNCCCN)CC[C@]3(C)C(=CC[C@@H]4[C@@]5(C)Cc6c([nH]c7ccccc67)C(C)(C)[C@@H]5CC[C@]43C)[C@H]2C1`, the growth with RPMI-8226 leukemia is 68.3%; in the experiment with OVCAR-8 ovarian, 98.6%; in the experiment with OVCAR-5 ovarian it was 91.1%; in the experiment with OVCAR-4 ovarian, 102%; in the experiment with SK-OV-3 ovarian, 66.6%; with IGROV1 ovarian, 77.3%. Further, the growth was 93.6% in the experiment with HS 578T breast; 93.2% in the experiment with NCI/ADR-RES ovarian; 78.7% in the experiment with T-47D breast; 109% in the experiment on BT-549 breast; 106% in the experiment with MDA-MB-435 melanoma; 113% in the experiment with SW-620 colon. The growth was 62.9% with MCF7 breast; 65.3% in the experiment on HCT-116 colon; 96.5% with HCC-2998 colon; 96.4% in the experiment with KM12 colon; 75.3% in the experiment on MDA-MB-468 breast.
